Assay results as given in the supplement of paper PMC10849652.
Of roughly 7,900 targets only a part is listed; those with a hit were picked by preference. About 0.6% of all pairs of compound and target were hits. Values without a mark were called inactive.

Columns and labels:
Assay in all cases: log2 fold change, soluble protein after heating vs DMSO (PISA); higher = thermal stabilisation; K562 cells, 10 uM, 30 min; active = over 0.2 and 3.5 SD of the protein, either way, in both replicates (recomputed)
erlotinib = compound: C#Cc1cccc(Nc2ncnc3cc(OCCOC)c(OCCOC)cc23)c1 [erlotinib]
Outline: (§1)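 Soluble protein was defined as the supernatant after 21,000xg for 90 min. It came from K562 cells at 2×10^6 cells/mL given 10 μM compound for 30 min, heated in aliquots for 3 min across 48°C-58°C, pooled, and extracted in PBS with 0.5% NP-40 at 4°C, and was quantified by TMTpro 16plex LC-MS/MS with equalised channel sums. Thermal stability against control samples, from duplicates, is reported as log2 fold change.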

[1] = compound: C/C(=N\NC(=O)C1=CC(=CC=C1)S(=O)(=O)N2CCOCC2)/C3=C(C=CC(=C3)Cl)O
Outline: as §1

[2] = compound: C1=CC(=C(C=C1Cl)C2=NC3=NC=CN=C3C(=N2)NC4=CC=NC=C4)F
Outline: as §1

[3] = compound: C1=CC(=CC=C1C2=NC3=C(N2)C=C(C=C3)C(=O)N)OC4=CC=C(C=C4)Cl
Outline: as §1

[4] = compound: C1=CC2=C(C=CC(=C2)/C=C\3/C(=O)NC(=NCC4=CC=CS4)S3)N=C1
Outline: as §1

[5] = compound: C1=CC=C2C(=C1)C3=NNC4=CC=CC(=C43)C2=O
Outline: as §1

[6] = compound: C1CCN(C1)C(=O)NC2=CC=CC(=C2)NC3=NC=C(C(=N3)NCCC4=CN=CN4)Br
Outline: as §1

[7] = compound: C1CN(CCC1(CC2=CC=C(C=C2)Cl)N)C3=NC=NC4=C3C=CN4
Outline: as §1

[8] = compound: C1=CC2=NC=CN=C2C=C1/C=C/3\C(=O)NC(=O)S3
Outline: as §1

[9] = compound: C1=CC=C(C=C1)C2=NC(=C(N2)C3=CC=NC=C3)C4=CC(=C(C=C4)Cl)O
Outline: as §1

UniProt P78332, sequence (P78332 whole entry, looked up): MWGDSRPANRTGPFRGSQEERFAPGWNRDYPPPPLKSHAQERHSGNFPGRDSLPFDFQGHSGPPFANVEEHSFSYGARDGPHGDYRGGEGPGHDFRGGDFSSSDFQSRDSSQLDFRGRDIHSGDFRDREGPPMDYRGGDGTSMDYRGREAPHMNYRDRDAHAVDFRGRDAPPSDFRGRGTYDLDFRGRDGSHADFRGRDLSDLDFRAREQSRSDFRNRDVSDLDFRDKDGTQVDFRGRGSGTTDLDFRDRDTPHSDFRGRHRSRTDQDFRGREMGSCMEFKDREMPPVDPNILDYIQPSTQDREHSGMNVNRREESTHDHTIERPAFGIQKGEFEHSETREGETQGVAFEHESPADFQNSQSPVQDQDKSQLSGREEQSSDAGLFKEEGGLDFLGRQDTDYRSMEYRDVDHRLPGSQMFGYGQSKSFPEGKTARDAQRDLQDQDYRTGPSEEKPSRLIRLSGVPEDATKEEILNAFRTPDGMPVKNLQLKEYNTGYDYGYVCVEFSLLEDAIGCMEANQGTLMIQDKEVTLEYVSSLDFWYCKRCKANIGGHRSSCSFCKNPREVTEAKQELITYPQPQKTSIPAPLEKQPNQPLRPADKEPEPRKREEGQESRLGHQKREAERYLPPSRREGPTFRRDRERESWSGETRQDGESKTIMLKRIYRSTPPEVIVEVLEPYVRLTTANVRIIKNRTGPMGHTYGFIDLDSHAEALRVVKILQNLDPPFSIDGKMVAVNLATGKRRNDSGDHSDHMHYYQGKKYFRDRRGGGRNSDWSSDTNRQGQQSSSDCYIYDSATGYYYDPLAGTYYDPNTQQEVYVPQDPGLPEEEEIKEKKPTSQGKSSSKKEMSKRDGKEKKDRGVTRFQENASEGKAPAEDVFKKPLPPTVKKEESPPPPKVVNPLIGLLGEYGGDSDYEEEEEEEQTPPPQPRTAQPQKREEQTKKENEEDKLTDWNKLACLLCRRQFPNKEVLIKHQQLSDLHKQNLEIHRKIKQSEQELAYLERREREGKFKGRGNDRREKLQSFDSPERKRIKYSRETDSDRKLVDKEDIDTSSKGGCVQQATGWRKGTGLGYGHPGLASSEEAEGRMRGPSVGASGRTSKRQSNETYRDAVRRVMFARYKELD
UniProt O95716, sequence (O95716 whole entry, looked up): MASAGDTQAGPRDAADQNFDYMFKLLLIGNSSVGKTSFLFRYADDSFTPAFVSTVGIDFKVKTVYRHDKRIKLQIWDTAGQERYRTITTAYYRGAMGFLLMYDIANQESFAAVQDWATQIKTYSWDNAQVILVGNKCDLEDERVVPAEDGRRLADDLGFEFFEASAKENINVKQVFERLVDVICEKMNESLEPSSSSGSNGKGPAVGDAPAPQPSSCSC
UniProt Q5PRF9, sequence (Q5PRF9 whole entry, looked up): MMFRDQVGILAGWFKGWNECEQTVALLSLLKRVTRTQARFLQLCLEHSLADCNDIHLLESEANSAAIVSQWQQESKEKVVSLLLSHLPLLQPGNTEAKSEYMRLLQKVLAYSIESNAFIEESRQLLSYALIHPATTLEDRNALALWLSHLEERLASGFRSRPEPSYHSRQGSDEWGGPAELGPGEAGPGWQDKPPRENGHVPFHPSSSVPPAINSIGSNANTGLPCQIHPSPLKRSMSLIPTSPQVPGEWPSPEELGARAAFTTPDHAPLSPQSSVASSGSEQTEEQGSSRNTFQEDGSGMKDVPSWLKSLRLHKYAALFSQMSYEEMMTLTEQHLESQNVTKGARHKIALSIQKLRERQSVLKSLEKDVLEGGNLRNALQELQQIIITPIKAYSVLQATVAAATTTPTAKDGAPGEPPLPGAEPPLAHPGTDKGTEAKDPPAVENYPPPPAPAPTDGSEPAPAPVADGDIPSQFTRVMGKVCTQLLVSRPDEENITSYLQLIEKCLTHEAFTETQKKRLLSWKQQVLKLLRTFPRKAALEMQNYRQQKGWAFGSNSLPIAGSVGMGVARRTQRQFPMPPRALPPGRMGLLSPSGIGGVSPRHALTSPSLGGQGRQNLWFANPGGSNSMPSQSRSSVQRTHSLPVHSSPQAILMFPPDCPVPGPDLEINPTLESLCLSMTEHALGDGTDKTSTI
UniProt Q86UA6, sequence (Q86UA6 whole entry, looked up): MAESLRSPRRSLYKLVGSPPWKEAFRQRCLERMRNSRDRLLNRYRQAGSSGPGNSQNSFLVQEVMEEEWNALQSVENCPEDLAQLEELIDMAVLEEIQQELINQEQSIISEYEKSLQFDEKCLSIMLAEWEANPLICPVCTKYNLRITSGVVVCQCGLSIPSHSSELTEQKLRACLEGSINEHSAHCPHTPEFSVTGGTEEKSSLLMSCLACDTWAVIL
UniProt Q99496, sequence (Q99496 whole entry, looked up): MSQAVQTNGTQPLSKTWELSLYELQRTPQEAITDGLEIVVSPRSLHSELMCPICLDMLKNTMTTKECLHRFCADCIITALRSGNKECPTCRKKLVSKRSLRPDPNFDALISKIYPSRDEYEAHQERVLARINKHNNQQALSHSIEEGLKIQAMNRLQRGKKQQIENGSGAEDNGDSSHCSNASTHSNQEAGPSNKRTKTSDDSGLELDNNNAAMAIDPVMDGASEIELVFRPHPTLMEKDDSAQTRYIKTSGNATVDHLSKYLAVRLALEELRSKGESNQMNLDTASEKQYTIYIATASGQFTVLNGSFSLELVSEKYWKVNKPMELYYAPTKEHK
UniProt Q6R327, sequence (Q6R327 whole entry, looked up): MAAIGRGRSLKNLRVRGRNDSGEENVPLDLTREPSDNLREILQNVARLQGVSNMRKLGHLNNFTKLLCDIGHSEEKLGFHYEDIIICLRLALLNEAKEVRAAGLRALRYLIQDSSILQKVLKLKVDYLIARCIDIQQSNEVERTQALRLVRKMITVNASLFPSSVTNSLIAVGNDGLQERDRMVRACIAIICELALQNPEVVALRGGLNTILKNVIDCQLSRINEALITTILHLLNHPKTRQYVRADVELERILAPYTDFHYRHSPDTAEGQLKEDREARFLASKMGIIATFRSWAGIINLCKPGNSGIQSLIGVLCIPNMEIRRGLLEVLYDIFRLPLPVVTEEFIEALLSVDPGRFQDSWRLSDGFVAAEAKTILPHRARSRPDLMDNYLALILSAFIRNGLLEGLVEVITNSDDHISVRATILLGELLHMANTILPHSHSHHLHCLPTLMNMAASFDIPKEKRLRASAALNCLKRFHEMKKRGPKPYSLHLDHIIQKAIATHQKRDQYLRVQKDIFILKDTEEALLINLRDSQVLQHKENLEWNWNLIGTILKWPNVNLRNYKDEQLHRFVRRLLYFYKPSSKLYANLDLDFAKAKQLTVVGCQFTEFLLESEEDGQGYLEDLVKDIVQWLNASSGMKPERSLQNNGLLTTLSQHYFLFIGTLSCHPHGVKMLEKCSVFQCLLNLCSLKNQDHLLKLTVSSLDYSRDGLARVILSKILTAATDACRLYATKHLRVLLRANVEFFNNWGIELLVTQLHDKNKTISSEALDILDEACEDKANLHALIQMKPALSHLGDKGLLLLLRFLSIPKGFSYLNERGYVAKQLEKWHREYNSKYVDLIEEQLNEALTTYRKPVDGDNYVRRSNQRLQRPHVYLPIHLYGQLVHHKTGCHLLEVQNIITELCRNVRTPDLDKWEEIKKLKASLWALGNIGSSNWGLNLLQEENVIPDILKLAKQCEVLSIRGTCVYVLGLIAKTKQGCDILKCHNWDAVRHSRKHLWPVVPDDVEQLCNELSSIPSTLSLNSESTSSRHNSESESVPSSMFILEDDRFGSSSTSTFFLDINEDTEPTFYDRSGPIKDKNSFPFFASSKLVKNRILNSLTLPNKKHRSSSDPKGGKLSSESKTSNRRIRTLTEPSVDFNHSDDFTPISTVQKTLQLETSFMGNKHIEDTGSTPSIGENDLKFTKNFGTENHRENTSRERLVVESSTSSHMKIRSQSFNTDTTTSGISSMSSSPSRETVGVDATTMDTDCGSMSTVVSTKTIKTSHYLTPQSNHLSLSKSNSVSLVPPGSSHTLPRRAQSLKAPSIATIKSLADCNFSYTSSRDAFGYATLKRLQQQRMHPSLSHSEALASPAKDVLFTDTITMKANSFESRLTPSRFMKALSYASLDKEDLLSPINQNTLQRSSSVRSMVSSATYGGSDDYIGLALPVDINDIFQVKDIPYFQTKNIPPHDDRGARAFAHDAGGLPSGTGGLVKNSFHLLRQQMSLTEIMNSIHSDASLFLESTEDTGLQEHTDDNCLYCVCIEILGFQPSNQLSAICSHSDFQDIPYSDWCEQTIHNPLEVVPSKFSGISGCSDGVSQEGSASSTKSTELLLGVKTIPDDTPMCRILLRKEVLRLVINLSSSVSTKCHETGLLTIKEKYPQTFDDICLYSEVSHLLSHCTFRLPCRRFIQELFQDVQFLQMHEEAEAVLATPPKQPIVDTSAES
UniProt Q04206, sequence (Q04206 whole entry, looked up): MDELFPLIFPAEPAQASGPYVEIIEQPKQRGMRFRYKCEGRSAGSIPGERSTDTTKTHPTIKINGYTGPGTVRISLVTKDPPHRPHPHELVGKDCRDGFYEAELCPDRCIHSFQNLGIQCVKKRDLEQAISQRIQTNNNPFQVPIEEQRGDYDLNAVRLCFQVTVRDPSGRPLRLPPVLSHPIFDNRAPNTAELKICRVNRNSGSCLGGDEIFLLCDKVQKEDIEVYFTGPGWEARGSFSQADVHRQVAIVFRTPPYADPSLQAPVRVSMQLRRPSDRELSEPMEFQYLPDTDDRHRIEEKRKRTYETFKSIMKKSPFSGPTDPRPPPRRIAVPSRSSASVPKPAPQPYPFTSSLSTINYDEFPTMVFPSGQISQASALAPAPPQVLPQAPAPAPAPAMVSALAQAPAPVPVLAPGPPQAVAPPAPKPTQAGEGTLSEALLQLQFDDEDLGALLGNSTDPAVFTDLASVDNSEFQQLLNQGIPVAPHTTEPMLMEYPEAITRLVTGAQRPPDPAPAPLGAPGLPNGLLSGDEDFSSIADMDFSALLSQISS
UniProt Q96GF1, sequence (Q96GF1 whole entry, looked up): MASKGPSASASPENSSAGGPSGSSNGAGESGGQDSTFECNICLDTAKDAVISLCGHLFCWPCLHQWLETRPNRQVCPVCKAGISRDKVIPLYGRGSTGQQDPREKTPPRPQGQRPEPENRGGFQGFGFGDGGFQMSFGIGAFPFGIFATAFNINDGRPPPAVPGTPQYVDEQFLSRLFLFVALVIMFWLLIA

Row | Target | log2 fold change (erlotinib) | log2 fold change [1] | log2 fold change [2] | log2 fold change [3] | log2 fold change [4] | log2 fold change [5] | log2 fold change [6] | log2 fold change [7] | log2 fold change [8] | log2 fold change [9]
1 | RICTOR isoform 3 (UniProt Q6R327) | 0.116 | 0.025 | -0.067 | 0.36 | -0.031 | -0.136 | 0.054 | -0.001 | – | –
2 | SLC12A5 (UniProt Q9H2X9) | 0.036 | 0.054 | -0.49 (active) | 0.034 | 0.098 | -0.138 | 0.038 | 0.103 | -0.021 | –
3 | RCOR3 isoform 3 (UniProt Q9P2K3) | 0.116 | 0.084 | – | -0.008 | 0.022 | 0.018 | -0.003 | 0.057 | -0.01 | -0.011
4 | RPAIN isoform 8 (UniProt Q86UA6) | – | 0.205 | 0.085 | – | -0.03 | 0.009 | -0.035 | -0.002 | 0.048 | 0.083
5 | RNF2 (UniProt Q99496) | -0.014 | 0.116 | -0.013 | -0.231 | -0.057 | -0.053 | -0.103 | -0.006 | -0.004 | –
6 | RAB3D (UniProt O95716) | -0.094 | 0.036 | – | -0.141 | -0.055 | -0.058 | 0.007 | 0.036 | 0.006 | -0.145
7 | RPS6KA3 (UniProt P51812) | -0.024 | 0.08 | 0.018 | 0.072 | – | -0.345 (active) | -0.085 | -0.017 | 0.061 | -0.043
8 | SEMG2 (UniProt Q02383) | – | 1.75 | 0.047 | – | 0.237 | -0.562 (active) | -0.071 | 0.06 | -0.042 | –
9 | RBM6 (UniProt P78332) | – | 0.019 | – | – | 0.036 | -0.1 | 0.048 | 0.018 | – | –
10 | RBMY1E (UniProt A6NEQ0) | -0.238 | – | – | 0.06 | – | – | -0.072 | -0.099 | -0.003 | -0.044
11 | RELA (UniProt Q04206) | – | 0.034 | 0.003 | -0.011 | -0.007 | 0.004 | -0.022 | 0.011 | 0.014 | -0.002
12 | SAMD4B (UniProt Q5PRF9) | -0.117 | – | -0.17 | -0.13 | – | – | 0.037 | 0.045 | 0.124 | -0.135
13 | RNF185 (UniProt Q96GF1) | -0.054 | -0.006 | – | 0.009 | 0.136 | -0.007 | 0.457 | -0.031 | 0.026 | 0.133
14 | SAFB2 (UniProt K7EQU4) | – | – | -0.172 | – | – | – | – | – | -0.277 | –
15 | RPS19 (UniProt M0R2L9) | – | -0.054 | – | – | -0.246 | 0.732 | 0.522 | -0.095 | – | –
